# Laboratory results taken from the supplement of paper PMC6555819.
# What was measured:
# Experiment in all cases: PBM binding z-score (relative to random genomic background probes); higher = stronger binding; sequences stand for … in GC…GCGATTGACAGCGTAGAATGAAGG
# [1] = test system: FXR:RXRa (NR concentration 270 nM, RXRa partner concentration 90 nM)
# Procedure, shortened: (§1)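 Each nuclear receptor dimer, without ligand, was incubated for 1 h on custom Agilent 4×180K protein-binding microarrays. Binding was detected with antibodies against each partner (one per run), and scanned fluorescence was regression-normalized. The binding z-scores are referenced to random human genomic background probes.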
# [2] = test system: LXRa:RXRa (NR concentration 270 nM, RXRa partner concentration 90 nM)
# Procedure, shortened: as §1
# [3] = test system: LXRa homodimer (NR concentration 270 nM)
# Procedure, shortened: as §1
# [4] = test system: LXRb:RXRa (NR concentration 270 nM, RXRa partner concentration 90 nM)
# Procedure, shortened: as §1
# [5] = test system: LXRb homodimer (NR concentration 270 nM)
# Procedure, shortened: as §1
# [6] = test system: PPARa:RXRa (NR concentration 270 nM, RXRa partner concentration 90 nM)
# Procedure, shortened: as §1
# [7] = test system: PPARg:RXRa (NR concentration 180 nM, RXRa partner concentration 90 nM)
# Procedure, shortened: as §1
# [8] = test system: PPARg:RXRa 270nM:90nM, anti-RXR (NR concentration 270 nM, RXRa partner concentration 90 nM)
# Procedure, shortened: as §1
# [9] = test system: PPARg:RXRa 30nM:10nM, anti-RXR (NR concentration 30 nM, RXRa partner concentration 10 nM)
# Procedure, shortened: as §1
# [10] = test system: PPARg:RXRa 90nM:30nM, anti-RXR (NR concentration 90 nM, RXRa partner concentration 30 nM)
# Procedure, shortened: as §1
# [11] = test system: PPARg:RXRa DBDmut IVT, anti-RXR (DBD mutation: RXRa K156A/R161A, NR concentration 270 nM, RXRa partner concentration 90 nM)
# Procedure, shortened: as §1
# [12] = test system: PPARg:RXRa IVT, anti-PPARg (NR concentration 270 nM, RXRa partner concentration 90 nM)
# Procedure, shortened: as §1
# [13] = test system: PPARg DBDmut:RXRa IVT, anti-PPARg (DBD mutation: PPARg1 K132A/R137A, NR concentration 270 nM, RXRa partner concentration 90 nM)
# Procedure, shortened: as §1
# [14] = test system: PPARg DBDmut IVT, anti-PPARg (DBD mutation: PPARg1 K132A/R137A, NR concentration 270 nM)
# Procedure, shortened: as §1
# [15] = test system: PPARg homodimer (NR concentration 180 nM)
# Procedure, shortened: as §1
# [16] = test system: PXR:RXRa (NR concentration 270 nM, RXRa partner concentration 90 nM)
# Procedure, shortened: as §1
# [17] = test system: PXR homodimer (NR concentration 270 nM)
# Procedure, shortened: as §1
# [18] = test system: RARa:RXR (NR concentration 270 nM, RXRa partner concentration 90 nM)
# Procedure, shortened: as §1
# [19] = test system: RARa homodimer (NR concentration 270 nM)
# Procedure, shortened: as §1
# [20] = test system: RARb:RXRa (NR concentration 270 nM, RXRa partner concentration 90 nM)
# Procedure, shortened: as §1
Sequence,PBM binding z-score [1],PBM binding z-score [2],PBM binding z-score [3],PBM binding z-score [4],PBM binding z-score [5],PBM binding z-score [6],PBM binding z-score [7],PBM binding z-score [8],PBM binding z-score [9],PBM binding z-score [10],PBM binding z-score [11],PBM binding z-score [12],PBM binding z-score [13],PBM binding z-score [14],PBM binding z-score [15],PBM binding z-score [16],PBM binding z-score [17],PBM binding z-score [18],PBM binding z-score [19],PBM binding z-score [20]
CCTGCTAGGTGATGGTCAGCTAATCTACAGTATG,-0.61,-0.646,-0.557,-0.682,-0.584,-0.449,-0.12,-0.449,-0.178,-0.369,1.57,1.13,-1.09,-0.973,-0.218,-0.725,-0.701,-0.72,-0.885,0.079
ATACGTAGGTTAAGGGTCATTCAGGTTGGTTCGC,5.1,4.98,2.92,4.46,1.03,5.41,7.56,7.6,6.33,8.26,1.41,3.8,0.783,0.775,3.98,5.7,2.65,6.55,2.24,3.7
CGTCCAAGGTCATAGGTGGTCAGTGAAGACAGAT,7.11,5.63,1.51,4,0.409,5.57,5.44,5.25,2.42,4.36,2.96,3.73,0.259,-0.648,2.54,4.5,1.58,5,1.26,4.89
CAAACTAGGTCACGAAAGGTAAAAGTCGAATGAC,5.18,4.51,0.678,3,0.18,5.71,9.74,7.96,6.05,7.49,8.36,9.37,5.06,2.46,2.6,3.12,0.438,3.69,1.43,4.33
CCAGACAGGTGAAAGGTAACTCATTCTGGTACGC,0.79,0.853,0.0278,1.09,-0.276,3.51,5.48,6.19,3.72,6.34,2.34,3.01,-0.114,-0.175,1.3,1.12,0.37,2.12,1.09,1.4
CCTAGCAGTCCAGGGTCACTCAAGCATTTCGCTT,1.93,1.87,-0.123,2.26,-0.47,3.08,0.115,1.17,-0.788,0.355,-0.136,0.647,-1.3,-1.13,1.01,2.58,2.51e-05,3.02,-0.3,2.33
ATCGAAAGGTCGACGAAGTGAGTATACACCGTTT,3.64,2.87,-0.00377,2.49,0.429,3.98,2.23,2.51,0.7,1.46,0.569,1.5,1.34,0.821,1.08,2.28,-0.00563,2.81,-0.0339,3.71
TCTGCTAGGTCCGTTGGTCAGCTAACGAGCTGCC,-0.505,-0.6,-1.09,-0.828,-0.736,-0.336,-1.2,-0.0919,0.802,0.586,0.439,-0.053,-0.86,0.217,-1.34,-0.511,-1.26,-0.446,-1.4,-0.0528
CCTAGTTAGTCAAGGTCACACACGCTATAGGTAC,4.07,4.91,3.93,3.98,1.49,3.99,2.29,2.75,1.02,1.79,1.6,2.69,1.12,1.42,3.64,4.25,2.22,4.4,2.9,4.01
TCATATAGGTACAAGGTGAAAGTCGGTGTGGTAA,0.883,1.08,0.335,1.18,0.0749,3.3,4.66,5.75,5.85,6.21,3.23,2.75,0.878,0.815,1.21,0.845,0.358,1.25,1.19,1.12
ATCTCTAGGTAAAGTTCGGTGAAAGATCGATAGA,0.889,1.94,0.491,0.602,0.935,1.22,1.55,2.48,1.27,2.34,2.6,2.15,1.46,1.56,0.996,0.633,0.941,0.644,1.22,0.896
ACTATTAGTTGGGACGAGGGCAACCGATAGGTTG,0.251,0.126,-0.235,0.0169,0.305,0.354,0.695,0.305,0.0129,0.225,-0.0902,0.659,0.777,0.502,0.934,0.478,0.579,0.451,0.563,1.03
ATCTCTAGGTAAGACTCAGTTAAGTGAAGAACGC,0.573,0.359,0.508,0.191,0.75,0.00438,0.0664,-0.0342,0.242,-0.00989,1.7,1.21,0.936,1.52,0.709,0.115,0.648,0.211,1.29,0.0635
GCGACCGGGGCATCAGCAGGTTACCATAACTTAA,0.256,0.277,-0.271,0.643,-0.263,1.17,0.512,-0.0952,-0.743,-0.899,0.0389,0.384,-1.59,-1.19,0.373,0.411,-0.173,0.981,-0.42,1.3
